Experimental findings from PubChem BioAssay (NCI) are described below.

Molecules are shown by their SMILES. The panel holds about 79,000 compounds, 15% with a hit somewhere; the sample as a whole holds those more often. Unmarked numbers belong to inactive results. Calls of active or inactive are those of the source. Cut-off read from the data, not from the text of the source: active = growth inhibition above about 70%; inactive = the rest.

One assay in a line: NCI Yeast Anticancer Drug Screen. Data for the bub3 strain (AID 167). The note with it: S. cerevisiae bub3 mutant strain, at 50.0 µM, active compounds read high. In short, it runs like this:
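Readout: yeast growth inhibition, expressed relative to vehicle-only wells. The test organism is a mutant strain from a panel with lesions in DNA repair or checkpoint genes.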
As for `CCCc1nc2ccc(C)cc2[nH]1`, the growth inhibition is -1.5%.
Same read-out and setting: with `COc1cc(C2C3=C(COC3=O)OC(C)(C)Oc3cc4c(cc32)OCO4)cc(OC)c1O` (stereo not given) the figure was -27.1%.
For the compound `O=C(O)C(CCOc1ccccc1)(CCc1ccccc1)C(=O)O`, the growth inhibition was -8.1%.
Same read-out and setting: with `COC(=O)c1c(C(=O)Nc2ccccc2)c(-c2ccccc2)n(NC(N)=O)c1C` the figure was -1.75%.
On the same count and under the same terms, for `CC(=O)Nc1ccc(/C=C2\SC(=S)N(/C=C3/C(=O)N(c4ccccc4)N=C3C)C2=O)cc1` the value was -2.85%; for `CC(=O)N1C(Nc2ccccc2)CCN1c1ccccc1` (stereo not given), 2.05%.
The same measure, in the same setting: for `COC1OC(CO)C(O)C(NC(=O)OCc2ccccc2)C1O` (stereo not given) the value was 1.1%; for `CN=C(N)SCCCSC(N)=NC`, 15.6%; for `CC(=O)NCS(=O)(=O)O`, -12.3%.
Take `Cc1ccc(/C=C/c2cc(/C=C/c3ccc(C)cc3)c([N+](=O)[O-])cc2[N+](=O)[O-])cc1`: the growth inhibition is -1.4%.
Same read-out and setting: with `C1=C2CCc3ccc(o3)CCC(=C1)O2` the figure was -0.05%.
As for `COc1cc2c(cc1OC)C1=Cc3cc(OC)c(OC)cc3C(C)N1C=C2` (stereo not given), the growth inhibition was -23.9%.
For the compound `O=C(O)CC(c1ccccc1)C(CC(=O)O)c1ccccc1.[NH-]C1CCCCC1[NH-].[Pt+2]` (stereo not given), the growth inhibition was -36.9%.
The same measure, in the same setting: with `Nc1cccc2c(=O)[nH][nH]c(=O)c12` the figure was 14.8%.
The same measure, in the same setting: for `N#C/C(=C/c1ccc[nH]1)C(=O)O` the value was -5.05%; for `CCOC(=O)c1ccc(NC(=S)NCc2cccnc2)cc1`, 22.2%; for `COC1OC(CO)C(O)C1O` (stereo not given), -4.85%.
Still for that read-out and setting: with `C=C1C(=O)OC2/C=C(/CO)C3(O)CC(O)C(C)(CC(OC(=O)/C(C)=C/C)C12)O3` (stereo not given) the figure was 0.85%.
As to `CCOC(=O)C(C(=O)OCC)c1cnc2ccccc2c1Cl`, the growth inhibition was -4.5%.
As for `CCCCNC(=O)NCCCC`, the growth inhibition is -2.65%.
Same read-out and setting: for `CC(C)(O)C#Cc1ccccc1` the value was -9.5%; for `CC(C)(C)CC(C)(C)c1cc2c(O)c(c1)Cc1cc(C(C)(C)CC(C)(C)C)cc(c1O)Cc1cc(C(C)(C)CC(C)(C)C)cc(c1O)Cc1cc(C(C)(C)CC(C)(C)C)cc(c1O)Cc1cc(C(C)(C)CC(C)(C)C)cc(c1O)C2`, 6.3%; for `Cc1c(Cl)cccc1NC(=O)Nc1ccccc1F`, 28.4%.
Still for that read-out and setting: for `CCCC(=O)Oc1ccc(C(C)(C)C)cc1` the value was 20.4%.
Take `Cc1ccc(NC(=O)Oc2ccccn2)cc1`: the growth inhibition is -0.35%.
The same measure, in the same setting: for `CCNC(=O)NC(=O)C(C)(C)Oc1ccc(Cl)cc1` the value was 12.4%; for `COc1cc(C(=O)n2ncc(C(C)=O)c2C)cc(OC)c1OC`, 0.3%.
Still for that read-out and setting: for `CCCCCCCCCC[C@@H](OC(C)=O)[C@@H]1CC[C@@H]([C@@H]2CC[C@@H]([C@@H](O)CC#C/C=C/CCCCCCC[C@@]3(Sc4ccccc4)C[C@H](C)OC3=O)O2)O1` the value was -15.3%; for `CCOC(=O)CC1NC(=O)CNC1=O` (stereo not given), -1.65%.
On the same count and under the same terms, for `O=[N+]([O-])c1cc2c(c3nonc13)OCCCCO2` the value was 23.7%; for `Cc1cc(Cl)ccc1NC(N)=O`, -3.7%.
Regarding `CCN(CC)CC1CCCCCCCCCCC1=O` (stereo not given), the growth inhibition was -44%.
On the same count and under the same terms, for `O=C(O)Cc1ccc(N2N=C(c3ccccc3)CC2=O)cc1` the value was 22.4%; for `CC(C)(C)[Si](C)(C)OCC1CCC(n2cnc3c(N)ncnc32)O1` (stereo not given), -1.95%.
On the same count and under the same terms, for `Cc1ccc(S(=O)(=O)/C(C#N)=C\N2CC(=O)NC2=S)cc1` the value was -13.9%; for `NC(=S)N/C=C\c1nc2ccccc2[nH]c1=O`, -12.1%; for `COC(=O)C(CC(=O)[C@H]1CC[C@H]2[C@@H]3CC=C4C[C@@H](OC(C)=O)CC[C@]4(C)[C@H]3CC[C@]12C)OC(C)=O` (stereo not given in full), -1.75%.
On the same count and under the same terms, with `COc1ccc(/C(=N\NC(=O)C(N)=O)C(c2ccc(OC)cc2)C2(O)C(=O)Nc3c(Cl)cccc32)cc1` (stereo not given) the figure was 0.3%; with `COc1c2occc2c(Br)c2ccc(=O)oc12`, 51.8%; with `COc1ccc(/C=N/NC(=O)NCCNCCO)cc1`, -39.5%.

The next assay is described as follows: NCI Yeast Anticancer Drug Screen. Data for the mlh1 rad18 strain (AID 175). The note with it: S. cerevisiae mlh1 rad18 strain growth inhibition; at 50.0 µM; active compounds read high. In short, it runs like this: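 Genetically defined yeast (DNA repair-deficient) exposed to compounds; growth inhibition determined relative to vehicle.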
Take `CCCc1nc2ccc(C)cc2[nH]1`: the growth inhibition is 7.9%.
Take `COc1cc(C2C3=C(COC3=O)OC(C)(C)Oc3cc4c(cc32)OCO4)cc(OC)c1O` (stereo not given): the growth inhibition was 0%.
For the compound `O=C(O)C(CCOc1ccccc1)(CCc1ccccc1)C(=O)O`, the growth inhibition was -13.4%.
Still for that read-out and setting: with `COC(=O)c1c(C(=O)Nc2ccccc2)c(-c2ccccc2)n(NC(N)=O)c1C` the figure was 17%; with `CC(=O)Nc1ccc(/C=C2\SC(=S)N(/C=C3/C(=O)N(c4ccccc4)N=C3C)C2=O)cc1`, 7%; with `CC(=O)N1C(Nc2ccccc2)CCN1c1ccccc1` (stereo not given), -8.35%.
Same read-out and setting: for `COC1OC(CO)C(O)C(NC(=O)OCc2ccccc2)C1O` (stereo not given) the value was -13.4%; for `CN=C(N)SCCCSC(N)=NC`, 8.5%; for `CC(=O)NCS(=O)(=O)O`, -9.55%.
With `Cc1ccc(/C=C/c2cc(/C=C/c3ccc(C)cc3)c([N+](=O)[O-])cc2[N+](=O)[O-])cc1`, the growth inhibition is 1.2%.
The same measure, in the same setting: for `C1=C2CCc3ccc(o3)CCC(=C1)O2` the value was 1.35%; for `COc1cc2c(cc1OC)C1=Cc3cc(OC)c(OC)cc3C(C)N1C=C2` (stereo not given), -16.7%; for `O=C(O)CC(c1ccccc1)C(CC(=O)O)c1ccccc1.[NH-]C1CCCCC1[NH-].[Pt+2]` (stereo not given), -5.6%.
Regarding `Nc1cccc2c(=O)[nH][nH]c(=O)c12`, the growth inhibition was 22.1%.
Same read-out and setting: with `N#C/C(=C/c1ccc[nH]1)C(=O)O` the figure was -25.9%; with `CCOC(=O)c1ccc(NC(=S)NCc2cccnc2)cc1`, -6.7%.
On the same count and under the same terms, for `COC1OC(CO)C(O)C1O` (stereo not given) the value was -9.25%; for `C=C1C(=O)OC2/C=C(/CO)C3(O)CC(O)C(C)(CC(OC(=O)/C(C)=C/C)C12)O3` (stereo not given), -27.2%; for `CCOC(=O)C(C(=O)OCC)c1cnc2ccccc2c1Cl`, 2.85%.
Still for that read-out and setting: with `CCCCNC(=O)NCCCC` the figure was -0.15%; with `CC(C)(O)C#Cc1ccccc1`, 11.1%; with `CC(C)(C)CC(C)(C)c1cc2c(O)c(c1)Cc1cc(C(C)(C)CC(C)(C)C)cc(c1O)Cc1cc(C(C)(C)CC(C)(C)C)cc(c1O)Cc1cc(C(C)(C)CC(C)(C)C)cc(c1O)Cc1cc(C(C)(C)CC(C)(C)C)cc(c1O)C2`, 24.2%.
`Cc1c(Cl)cccc1NC(=O)Nc1ccccc1F`: the growth inhibition is 17.4%.
As for `CCCC(=O)Oc1ccc(C(C)(C)C)cc1`, the growth inhibition is 5.5%.
Regarding `Cc1ccc(NC(=O)Oc2ccccn2)cc1`, the growth inhibition was -6.25%.
The same measure, in the same setting: with `CCNC(=O)NC(=O)C(C)(C)Oc1ccc(Cl)cc1` the figure was 18.8%; with `COc1cc(C(=O)n2ncc(C(C)=O)c2C)cc(OC)c1OC`, 8.45%.
Take `CCCCCCCCCC[C@@H](OC(C)=O)[C@@H]1CC[C@@H]([C@@H]2CC[C@@H]([C@@H](O)CC#C/C=C/CCCCCCC[C@@]3(Sc4ccccc4)C[C@H](C)OC3=O)O2)O1`: the growth inhibition is -12.1%.
Still for that read-out and setting: for `CCOC(=O)CC1NC(=O)CNC1=O` (stereo not given) the value was -13.2%; for `O=[N+]([O-])c1cc2c(c3nonc13)OCCCCO2`, 77% (active).
Turning to `Cc1cc(Cl)ccc1NC(N)=O`, the growth inhibition was -1.85%.
On the same count and under the same terms, for `CCN(CC)CC1CCCCCCCCCCC1=O` (stereo not given) the value was -28.9%; for `O=C(O)Cc1ccc(N2N=C(c3ccccc3)CC2=O)cc1`, -9.3%.
The same measure, in the same setting: for `CC(C)(C)[Si](C)(C)OCC1CCC(n2cnc3c(N)ncnc32)O1` (stereo not given) the value was 6.7%; for `Cc1ccc(S(=O)(=O)/C(C#N)=C\N2CC(=O)NC2=S)cc1`, -25.6%; for `NC(=S)N/C=C\c1nc2ccccc2[nH]c1=O`, -15.4%.
Still for that read-out and setting: with `COC(=O)C(CC(=O)[C@H]1CC[C@H]2[C@@H]3CC=C4C[C@@H](OC(C)=O)CC[C@]4(C)[C@H]3CC[C@]12C)OC(C)=O` (stereo not given in full) the figure was 8.7%; with `COc1ccc(/C(=N\NC(=O)C(N)=O)C(c2ccc(OC)cc2)C2(O)C(=O)Nc3c(Cl)cccc32)cc1` (stereo not given), -23.1%; with `COc1c2occc2c(Br)c2ccc(=O)oc12`, 8.6%.
Regarding `COc1ccc(/C=N/NC(=O)NCCNCCO)cc1`, the growth inhibition was -17.2%.
